Shown are actives, neighbours in structure and some others; about 21% of the full set was active somewhere.
TDP1 cell CPT = growth inhibition of DT40 Tdp1-/-;hTDP1 cells with camptothecin (screen for TDP1 inhibitors); chicken DT40 Tdp1-/-;hTDP1 cells + 20 nM CPT, ATP luminescence, 48 h; Potency, µM (series often up to 46.2 µM), for inactives: top-dose activity change, negative = growth inhibition, most hits filed as inhibitors; 420,000 tested, 12% active; AID 686979; note: potency is the fitted concentration of half-maximal effect; nearly all actives have a fitted effect of over 55% in size
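Cell growth measured by CellTiter-Glo luminescence after a minimum 48 h, 37 C compound exposure with 20 nM CPT in Tdp1-knockout DT40 cells stably expressing hTDP1, seeded 400/well; qHTS titration format.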
IL1B secr inh = blocks inflammasome-driven IL-1 beta release | 360,000 tested, 4.7% active | AID 743279 | activity change, % at 57.5 µM | THP-1 LPS/ATP IL-1B secretion, AlphaLISA, 16 h; active compounds read low; in the data active = activity change below about -50%; inconclusive = mostly about -30% to -49%
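THP-1 cells pretreated 1 hr with compounds (up to 57.5 uM final), then stimulated with LPS (250 ng/mL final) plus ATP (1.25 mM final); secreted IL-1B measured by AlphaLISA after 16 hr, decreased signal indicating inhibition.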
Gal4-VP16 FLuc = inhibits Gal4-VP16 luciferase reporter, ROR gamma counter-screen. Drosophila S2 Gal4-VP16 UAS-luciferase, luminescence, 20 h. Potency, µM (doses to about 53.6 µM), without a hit: at the top dose activity, negative = inhibition, most hits filed as inhibitors. 310,000 tested, 3.5% active. AID 2546;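 note: Gal4-VP16 expression switched on by copper sulfate through the metallothionein promoter; potency is the fitted concentration of half-maximal effect; nearly all actives have a fitted effect of over 50% in size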
DT40 TDP1 no CPT = qHTS for Inhibitors of human tyrosyl-DNA phosphodiesterase 1 (TDP1): qHTS in cells in absence of CPT; DT40 Tdp1-/- hTDP1 cells, no CPT, ATP luminescence, 48 h; Potency, µM (series often up to 46.2 µM), without a hit: top-dose activity change, negative = growth inhibition, hits mostly inhibitors; 420,000 tested, 15% active; AID 686978, 2013; note: potency is the fitted concentration of half-maximal effect; nearly all actives have a fitted effect of over 55% in size
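Seeded 400 DT40-hTDP1 cells/well (vehicle DMSO, no 20 nM CPT); pinned compounds; ≥48 hr at 37 °C; CellTiter-Glo luminescence as viability measure.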
RORgamma inh = inhibitors of mouse ROR gamma transcriptional activity. P51450. Drosophila S2 Gal4-RORgamma UAS-luciferase reporter, 20 h. Potency, µM (highest dose often 53.6 µM), without a hit: top-dose activity change, negative = inhibition, most hits filed as inhibitors. 310,000 tested, 5.4% active. AID 2551; note: potency is the fitted concentration of half-maximal effect; nearly all actives have a fitted effect of over 60% in size
Target sequence (P51450 whole entry, looked up, the tested form may be a part): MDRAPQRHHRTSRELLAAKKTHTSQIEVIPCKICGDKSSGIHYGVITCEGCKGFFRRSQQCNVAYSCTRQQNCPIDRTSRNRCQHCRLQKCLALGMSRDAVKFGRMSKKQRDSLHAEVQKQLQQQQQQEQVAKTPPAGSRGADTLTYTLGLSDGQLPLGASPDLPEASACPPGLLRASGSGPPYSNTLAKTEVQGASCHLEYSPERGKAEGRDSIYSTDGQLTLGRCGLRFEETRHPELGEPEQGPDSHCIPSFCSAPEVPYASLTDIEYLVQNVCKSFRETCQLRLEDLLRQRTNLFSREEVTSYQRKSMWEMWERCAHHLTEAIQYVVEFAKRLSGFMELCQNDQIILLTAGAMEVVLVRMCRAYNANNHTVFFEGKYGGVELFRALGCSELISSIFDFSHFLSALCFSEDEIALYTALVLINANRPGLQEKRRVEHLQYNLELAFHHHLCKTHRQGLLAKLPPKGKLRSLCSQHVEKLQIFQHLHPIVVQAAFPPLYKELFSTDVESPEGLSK
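Luminescence from a UAS-regulated Photinus luciferase reporter in stably transfected Drosophila Schneider cells is measured; decreased signal marks ROR gamma inhibition. Fusion expression is induced by 700 uM copper sulfate for 20 hr.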
ELG1 DNA repair = inhibitors of ELG1-dependent DNA repair in HEK293T cells; HEK293T ELG1-luciferase reporter, luminescence, 16 h; DNA damage induced by 5-fluorouridine; AID 504467; 330,000 tested, 2.3% active; Potency, µM (top dose mostly 46.1 µM), for the others: at the top dose activity change, negative = inhibition, actives largely listed as inhibitors; note: potency is the fitted concentration of half-maximal effect; nearly all actives have a fitted effect of over 55% in size
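Step one: seed 2,000 cells per well. Step two: pin-transfer compound or DMSO alongside 5-fluorouridine. Step three: incubate 16 hr, 37 °C, 5% CO2. Step four: add ONE-Glo, wait 30 min, read luminescence.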
* = called active by the depositor; ? = inconclusive; . = no result given; [ ] = dose if it differs, or a comment. Unless noted, calls come from the whole dose curve; as a rule, active = well fitted curve in the direction sought with a large enough effect; inconclusive = small, poorly fitted or top-dose-only effect, or another doubt; inactive = no such curve, though single readings can be large; an effect the other way counts as inactive or inconclusive. % is set by controls: 0 for no effect and ±100 for the full control effect.

SMILES	TDP1 cell CPT	IL1B secr inh	Gal4-VP16 FLuc	DT40 TDP1 no CPT	RORgamma inh	ELG1 DNA repair
O=C(NC1CC(=O)N(c2cccc(F)c2)C1)N1CCN(C(=O)c2ccco2)CC1 (stereo not drawn)	3%	22	.	-1%	.	17%
COc1ccc(Nc2nc3ccccc3nc2NS(=O)(=O)c2ccc(Cl)cc2)cc1OC	9.2µM*	.	.	?	.	.
c1ccc(-c2ccc(Oc3cc(N4CCOCC4)nc(-c4ccccc4)n3)cc2)cc1	?	0	3%	?	6%	-6%
Cc1ccc(-n2c(SCC(=O)Nc3cc(S(=O)(=O)N4CCOCC4)ccc3Cl)nc3ccccc3c2=O)cc1	-25%	7	14%	-6%	27%	-16%
OCCN1CCN(c2ncnc3scc(-c4ccc(F)cc4)c23)CC1	-7%	?	2%	4%	8%	?
O=C(CN1C(=O)C2CC=CCC2C1=O)Nc1nnc(C2CC2)s1 (stereo not drawn)	-7%	54	.	0%	.	2%
CN(C)c1ccc2ccc3cccc4ccc1c2c34	-24%	.	.	-19%	.	.
COc1ccccc1N1CCN(C(=O)CSc2nnc3c4ccccc4nc(Cc4ccccc4)n23)CC1	.	.	-3%	.	-11%	9.2µM*
CCc1nn(CC(=O)N2CCN(c3cccc(C)c3)C(C)C2)c(=O)c2cc3sccc3n12 (stereo not drawn)	21µM*	.	.	23µM*	.	.
CCCCc1ccc(-n2nc3ccc(NC(=O)c4cc5ccccc5o4)cc3n2)cc1	?	.	.	10µM*	.	.
CCCCC(=O)NC(c1cccs1)c1cc(Cl)c2cccnc2c1O (stereo not drawn)	3.7µM*	50	3.5µM*	2.6µM*	2.5µM*	?
O=C(c1cc2n(n1)C(C(F)(F)F)CC(c1ccc(F)cc1)N2)N1CCCC1 (stereo not drawn)	-25%	-7	-4%	?	-17%	-11%
COc1cccc(C(C)(O)c2nc(-c3ccc(F)cc3OC)cs2)c1 (stereo not drawn)	23µM*	18	.	?	.	.
O=C(c1ccc2c(Cl)c3c(nc2c1)CCCC3)N1CCC(N2CCCCC2)CC1	?	-69*	-13%	?	11%	-8%
O=C(Nc1ccc(F)cc1F)c1cccc(C(=O)Nc2ccc(F)cc2F)n1	?	14	?	?	?	16µM*
CCOc1ccccc1NC(=O)/C(C#N)=C/c1c(C)nn(-c2ccccc2)c1Cl	?	-51*	-21%	?	20%	-19%
CCCCOc1[nH]c2nc(-c3ccco3)n(Cc3ccco3)c(=N)c2c1C#N	?	-82*	-12%	23µM*	-2%	-25%
O=C(CC(c1ccccc1)c1ccccc1)Nc1ccncc1	?	-7	-16%	?	0%	-29%
CCOC(=O)c1c(CSC(=N)N)n(-c2ccc(Br)cc2)c2cc(Br)c(OC(C)=O)cc12	?	-109*	?	23µM*	?	?
Cn1c(CN2CCCC2)nc2cc(NS(=O)(=O)c3ccc(Cl)cc3)ccc21	-6%	-8	-9%	-27%	-17%	3%
Cc1ccc(NC(=O)C(=O)NCc2ccc(/C=C(/C#N)C(=O)NCc3cccnc3)o2)cc1	?	0	-10%	-22%	15%	12%
COc1cc(/C=N/NC(=O)c2ccccc2NS(=O)(=O)c2cccs2)ccc1O	0%	28	.	-7%	.	13%
COCc1c(C(=O)N2CCN(C3CCCCC3)CC2)cnn1-c1ncc(C)c(-c2cccs2)n1	2%[9.04 µM]	.	.	-5%	.	.
O=C(NNC1=C(C(=O)C(F)(F)F)CCC1)c1ccc(Cl)cc1	?	82	?	?	11µM*	?
CS(=O)(=O)N(CC(=O)Nc1ccccc1C(=O)NCc1ccccc1)c1ccc2c(c1)OCCO2	?	-20	9%	?	-12%	?
SMILES	TDP1 cell CPT	IL1B secr inh	Gal4-VP16 FLuc	DT40 TDP1 no CPT	RORgamma inh	ELG1 DNA repair
COc1ccc(CCNC(=O)c2c(C)oc3ncn(CC(C)C)c(=O)c23)cc1OC	-15%	.	.	?	.	.
CC1=C(C#N)C(c2ccoc2)C(C(=O)OCc2ccccc2)=C(N)S1 (stereo not drawn)	-26%	-13	-13%	26µM*	14%	11%
Cc1cccc(-c2nc(C(N)=O)c3c(n2)n(-c2ccc4c(c2)OCO4)c(=O)n3C)c1	?	.	.	1.8µM*	.	.
CCC(C)(C)C(=O)Nc1cc([N+](=O)[O-])ccc1F	3%	-14	-19%	-2%	32%	14%
COc1ccc(Nc2nc(N)c([N+](=O)[O-])c(NCc3ccccc3)n2)cc1	?	36	-3%	16µM*	44%	-12%
COc1cc2c(cc1NC(=O)COC(=O)C1CC(=O)N(Cc3ccco3)C1)oc1ccccc12 (stereo not drawn)	-1%	-56*	7.9µM*	-29%	8.9µM*	?
COC(=O)c1cccc(Nc2c(-c3ccc(SC)cc3)nc3nc[nH]n23)c1	-15%	.	.	-16%	.	.
Cc1cccc(-n2ncc3c2CCCC3NC(=O)c2ccc[n+]([O-])c2)c1C (stereo not drawn)	12µM*	20	?	?	34%	?
Cc1c(C(=O)N2CCOCC2)oc2c1-c1nn(CC(=O)NCc3cccc(Cl)c3)cc1CC2	?	.	.	16µM*	.	.
Cc1nc(SCC(=O)N2CCOCC2)c2c(C)c(C)sc2n1	4%	11	5%	-16%	-1%	?
CCOc1ccccc1NC(=S)N1CCN(c2nc(-c3ccc(F)cc3)cs2)CC1	21µM*	20	?	15µM*	11µM*	?
Cn1c(CCN2CCOCC2)nc2cc(NS(=O)(=O)c3ccccc3)ccc21	-12%	-18	-3%	?	6%	0%
COc1ccc(-n2nc(C(=O)NCC(=O)NC3CCCCCC3)c3ccccc3c2=O)cc1OC	-13%	11	4%	?	10%	18µM*
